Results: publication PMC12820563, “FoxP3 forms a head-to-head dimer in vivo and stabilizes its multimerization on adjacent microsatellites”
The full ranking holds about 16,000 sequences; the median of “rpm ratio (pull-down/input)” is about 0.94, and the highest 2% start at about 1.7. Shown is part of a subset that was picked to be rich in the highest values.

Molecular target: T1, MBP-FoxP1dN (Mus musculus, UniProt P58462 326-579)
T1 sequence: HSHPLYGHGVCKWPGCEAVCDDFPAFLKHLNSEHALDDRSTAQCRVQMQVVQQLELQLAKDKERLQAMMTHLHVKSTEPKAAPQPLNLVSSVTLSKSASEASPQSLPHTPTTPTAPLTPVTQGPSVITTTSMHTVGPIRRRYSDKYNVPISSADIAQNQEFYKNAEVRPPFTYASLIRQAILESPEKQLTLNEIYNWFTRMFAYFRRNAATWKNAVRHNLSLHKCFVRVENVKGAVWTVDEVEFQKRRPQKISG
Experiment: PD-seq (MBP pull-down with sequencing); 20 mM Tris-HCl pH 7.5, 100 mM NaCl, 1.5 mM MgCl2, 0.4 uM protein, 0.1 uM dsDNA library, 30 min, room temperature, amylose pull-down; high values mean tight binding
Conditions: protein: recombinant; tags: His6-MBP; chain copies: 2; dsDNA, one strand shown
In short: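 Mouse FoxP3 or FoxP1 fragment lacking the N-terminus, His6-MBP-tagged and expressed in E. coli, was incubated at 0.4 µM with 0.1 µM Klenow-filled degenerate double-stranded DNA library for 30 min at room temperature in Tris pH 7.5 buffer with NaCl and MgCl2. Complexes captured on amylose resin were washed three times and their DNA sequenced on Illumina. Binding is reads-per-million enrichment of pull-down over input, replicates pooled.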

Sequence	binding signal
GATGATTGTTCTCCCAGCTGATGAATTAGTAACATCGAGTAAACAAATTTTCCTAATCTTTCTGTTCAAGCGCCATCTAC	1.45 RPM ratio (pull-down/input)
GATGATTGTTCTCCCAGCTGATGAATTGTTACCTTCGAGTAAACAAATTTTCCTAATCTTTCTGTTCAAGCGCCATCTAC	1.25 RPM ratio (pull-down/input)
GATGATTGTTCTCCCAGCTGATGAATTGAACTTTTCGAGTAAACAAATTTTCCTAATCTTTCTGTTCAAGCGCCATCTAC	0.887 RPM ratio (pull-down/input)
GATGATTGTTCTCCCAGCTGATGAATTAACATCATCGAGTAAACAAATTTTCCTAATCTTTCTGTTCAAGCGCCATCTAC	1.31 RPM ratio (pull-down/input)
GATGATTGTTCTCCCAGCTGATGAATTATAGTAGTCGAGTAAACAAATTTTCCTAATCTTTCTGTTCAAGCGCCATCTAC	0.985 RPM ratio (pull-down/input)
GATGATTGTTCTCCCAGCTGATGAATTCTTTGTCTCGAGTAAACAAATTTTCCTAATCTTTCTGTTCAAGCGCCATCTAC	0.931 RPM ratio (pull-down/input)
GATGATTGTTCTCCCAGCTGATGAATTAACGCTGTCGAGTAAACAAATTTTCCTAATCTTTCTGTTCAAGCGCCATCTAC	0.97 RPM ratio (pull-down/input)
GATGATTGTTCTCCCAGCTGATGAATTGTTGTATTCGAGTAAACAAATTTTCCTAATCTTTCTGTTCAAGCGCCATCTAC	2.21 RPM ratio (pull-down/input)
GATGATTGTTCTCCCAGCTGATGAATTTTTTGGTTCGAGTAAACAAATTTTCCTAATCTTTCTGTTCAAGCGCCATCTAC	1.01 RPM ratio (pull-down/input)
GATGATTGTTCTCCCAGCTGATGAATTCCTTTATTCGAGTAAACAAATTTTCCTAATCTTTCTGTTCAAGCGCCATCTAC	0.944 RPM ratio (pull-down/input)
GATGATTGTTCTCCCAGCTGATGAATTAGGCTTGTCGAGTAAACAAATTTTCCTAATCTTTCTGTTCAAGCGCCATCTAC	0.93 RPM ratio (pull-down/input)
GATGATTGTTCTCCCAGCTGATGAATTGATGCAATCGAGTAAACAAATTTTCCTAATCTTTCTGTTCAAGCGCCATCTAC	1.96 RPM ratio (pull-down/input)
GATGATTGTTCTCCCAGCTGATGAATTTTTGTATTCGAGTAAACAAATTTTCCTAATCTTTCTGTTCAAGCGCCATCTAC	1.8 RPM ratio (pull-down/input)
GATGATTGTTCTCCCAGCTGATGAATTGGGTATCTCGAGTAAACAAATTTTCCTAATCTTTCTGTTCAAGCGCCATCTAC	0.935 RPM ratio (pull-down/input)
GATGATTGTTCTCCCAGCTGATGAATTGTTCTTATCGAGTAAACAAATTTTCCTAATCTTTCTGTTCAAGCGCCATCTAC	1.41 RPM ratio (pull-down/input)
GATGATTGTTCTCCCAGCTGATGAATTGAATTGTTCGAGTAAACAAATTTTCCTAATCTTTCTGTTCAAGCGCCATCTAC	0.984 RPM ratio (pull-down/input)
GATGATTGTTCTCCCAGCTGATGAATTACTATTGTCGAGTAAACAAATTTTCCTAATCTTTCTGTTCAAGCGCCATCTAC	2.38 RPM ratio (pull-down/input)
GATGATTGTTCTCCCAGCTGATGAATTCTGAATATCGAGTAAACAAATTTTCCTAATCTTTCTGTTCAAGCGCCATCTAC	0.974 RPM ratio (pull-down/input)
GATGATTGTTCTCCCAGCTGATGAATTGTGTGTGTCGAGTAAACAAATTTTCCTAATCTTTCTGTTCAAGCGCCATCTAC	1.52 RPM ratio (pull-down/input)
GATGATTGTTCTCCCAGCTGATGAATTCAGGGGGTCGAGTAAACAAATTTTCCTAATCTTTCTGTTCAAGCGCCATCTAC	0.723 RPM ratio (pull-down/input)
GATGATTGTTCTCCCAGCTGATGAATTTAACTATTCGAGTAAACAAATTTTCCTAATCTTTCTGTTCAAGCGCCATCTAC	0.876 RPM ratio (pull-down/input)

Sequence	binding signal
GATGATTGTTCTCCCAGCTGATGAATTATTACTATCGAGTAAACAAATTTTCCTAATCTTTCTGTTCAAGCGCCATCTAC	1.21 RPM ratio (pull-down/input)
GATGATTGTTCTCCCAGCTGATGAATTATTCTTGTCGAGTAAACAAATTTTCCTAATCTTTCTGTTCAAGCGCCATCTAC	1.16 RPM ratio (pull-down/input)
GATGATTGTTCTCCCAGCTGATGAATTTGTACGCTCGAGTAAACAAATTTTCCTAATCTTTCTGTTCAAGCGCCATCTAC	1.13 RPM ratio (pull-down/input)
GATGATTGTTCTCCCAGCTGATGAATTATTAACCTCGAGTAAACAAATTTTCCTAATCTTTCTGTTCAAGCGCCATCTAC	1.06 RPM ratio (pull-down/input)
GATGATTGTTCTCCCAGCTGATGAATTATTTGATTCGAGTAAACAAATTTTCCTAATCTTTCTGTTCAAGCGCCATCTAC	1.05 RPM ratio (pull-down/input)
GATGATTGTTCTCCCAGCTGATGAATTACTACCATCGAGTAAACAAATTTTCCTAATCTTTCTGTTCAAGCGCCATCTAC	1.13 RPM ratio (pull-down/input)
GATGATTGTTCTCCCAGCTGATGAATTTGTGTTTTCGAGTAAACAAATTTTCCTAATCTTTCTGTTCAAGCGCCATCTAC	2.61 RPM ratio (pull-down/input)
GATGATTGTTCTCCCAGCTGATGAATTAAATGCGTCGAGTAAACAAATTTTCCTAATCTTTCTGTTCAAGCGCCATCTAC	1.43 RPM ratio (pull-down/input)
GATGATTGTTCTCCCAGCTGATGAATTTCTTTGGTCGAGTAAACAAATTTTCCTAATCTTTCTGTTCAAGCGCCATCTAC	0.881 RPM ratio (pull-down/input)
GATGATTGTTCTCCCAGCTGATGAATTGAATTTGTCGAGTAAACAAATTTTCCTAATCTTTCTGTTCAAGCGCCATCTAC	0.98 RPM ratio (pull-down/input)
GATGATTGTTCTCCCAGCTGATGAATTTGAGTTATCGAGTAAACAAATTTTCCTAATCTTTCTGTTCAAGCGCCATCTAC	1.04 RPM ratio (pull-down/input)
GATGATTGTTCTCCCAGCTGATGAATTACAACAATCGAGTAAACAAATTTTCCTAATCTTTCTGTTCAAGCGCCATCTAC	2.1 RPM ratio (pull-down/input)
GATGATTGTTCTCCCAGCTGATGAATTAAGGACATCGAGTAAACAAATTTTCCTAATCTTTCTGTTCAAGCGCCATCTAC	1.06 RPM ratio (pull-down/input)
GATGATTGTTCTCCCAGCTGATGAATTGGAATATTCGAGTAAACAAATTTTCCTAATCTTTCTGTTCAAGCGCCATCTAC	0.93 RPM ratio (pull-down/input)
GATGATTGTTCTCCCAGCTGATGAATTTATTTATTCGAGTAAACAAATTTTCCTAATCTTTCTGTTCAAGCGCCATCTAC	2.17 RPM ratio (pull-down/input)
GATGATTGTTCTCCCAGCTGATGAATTACCGCGCTCGAGTAAACAAATTTTCCTAATCTTTCTGTTCAAGCGCCATCTAC	0.948 RPM ratio (pull-down/input)
GATGATTGTTCTCCCAGCTGATGAATTCATCAGCTCGAGTAAACAAATTTTCCTAATCTTTCTGTTCAAGCGCCATCTAC	0.818 RPM ratio (pull-down/input)
GATGATTGTTCTCCCAGCTGATGAATTCGCTGTATCGAGTAAACAAATTTTCCTAATCTTTCTGTTCAAGCGCCATCTAC	1.04 RPM ratio (pull-down/input)
GATGATTGTTCTCCCAGCTGATGAATTTGTTGTATCGAGTAAACAAATTTTCCTAATCTTTCTGTTCAAGCGCCATCTAC	2.21 RPM ratio (pull-down/input)
GATGATTGTTCTCCCAGCTGATGAATTTGGTATTTCGAGTAAACAAATTTTCCTAATCTTTCTGTTCAAGCGCCATCTAC	1.07 RPM ratio (pull-down/input)
GATGATTGTTCTCCCAGCTGATGAATTTCCCCATTCGAGTAAACAAATTTTCCTAATCTTTCTGTTCAAGCGCCATCTAC	0.898 RPM ratio (pull-down/input)

Sequence	binding signal
GATGATTGTTCTCCCAGCTGATGAATTGTTTACATCGAGTAAACAAATTTTCCTAATCTTTCTGTTCAAGCGCCATCTAC	2.91 RPM ratio (pull-down/input)
GATGATTGTTCTCCCAGCTGATGAATTGAATCTGTCGAGTAAACAAATTTTCCTAATCTTTCTGTTCAAGCGCCATCTAC	0.897 RPM ratio (pull-down/input)
GATGATTGTTCTCCCAGCTGATGAATTGCGAATATCGAGTAAACAAATTTTCCTAATCTTTCTGTTCAAGCGCCATCTAC	1.17 RPM ratio (pull-down/input)
GATGATTGTTCTCCCAGCTGATGAATTATCTGTCTCGAGTAAACAAATTTTCCTAATCTTTCTGTTCAAGCGCCATCTAC	0.945 RPM ratio (pull-down/input)
GATGATTGTTCTCCCAGCTGATGAATTTTTCGGATCGAGTAAACAAATTTTCCTAATCTTTCTGTTCAAGCGCCATCTAC	0.904 RPM ratio (pull-down/input)
GATGATTGTTCTCCCAGCTGATGAATTTTATTGTTCGAGTAAACAAATTTTCCTAATCTTTCTGTTCAAGCGCCATCTAC	2.31 RPM ratio (pull-down/input)
GATGATTGTTCTCCCAGCTGATGAATTCGTCTCTTCGAGTAAACAAATTTTCCTAATCTTTCTGTTCAAGCGCCATCTAC	0.871 RPM ratio (pull-down/input)
GATGATTGTTCTCCCAGCTGATGAATTCTTATTTTCGAGTAAACAAATTTTCCTAATCTTTCTGTTCAAGCGCCATCTAC	2.25 RPM ratio (pull-down/input)
GATGATTGTTCTCCCAGCTGATGAATTCAGATATTCGAGTAAACAAATTTTCCTAATCTTTCTGTTCAAGCGCCATCTAC	1.01 RPM ratio (pull-down/input)
GATGATTGTTCTCCCAGCTGATGAATTGGCGCTATCGAGTAAACAAATTTTCCTAATCTTTCTGTTCAAGCGCCATCTAC	0.954 RPM ratio (pull-down/input)
GATGATTGTTCTCCCAGCTGATGAATTGCTTTGTTCGAGTAAACAAATTTTCCTAATCTTTCTGTTCAAGCGCCATCTAC	1.11 RPM ratio (pull-down/input)
GATGATTGTTCTCCCAGCTGATGAATTAAAATATTCGAGTAAACAAATTTTCCTAATCTTTCTGTTCAAGCGCCATCTAC	1.1 RPM ratio (pull-down/input)
GATGATTGTTCTCCCAGCTGATGAATTATGTTTATCGAGTAAACAAATTTTCCTAATCTTTCTGTTCAAGCGCCATCTAC	2.99 RPM ratio (pull-down/input)
GATGATTGTTCTCCCAGCTGATGAATTCTCTGTTTCGAGTAAACAAATTTTCCTAATCTTTCTGTTCAAGCGCCATCTAC	0.91 RPM ratio (pull-down/input)
GATGATTGTTCTCCCAGCTGATGAATTGTTGCATTCGAGTAAACAAATTTTCCTAATCTTTCTGTTCAAGCGCCATCTAC	1.87 RPM ratio (pull-down/input)
GATGATTGTTCTCCCAGCTGATGAATTCCGTCCTTCGAGTAAACAAATTTTCCTAATCTTTCTGTTCAAGCGCCATCTAC	0.801 RPM ratio (pull-down/input)
GATGATTGTTCTCCCAGCTGATGAATTTCTTTATTCGAGTAAACAAATTTTCCTAATCTTTCTGTTCAAGCGCCATCTAC	0.979 RPM ratio (pull-down/input)
GATGATTGTTCTCCCAGCTGATGAATTTTTTTGATCGAGTAAACAAATTTTCCTAATCTTTCTGTTCAAGCGCCATCTAC	0.955 RPM ratio (pull-down/input)
GATGATTGTTCTCCCAGCTGATGAATTTGTTATATCGAGTAAACAAATTTTCCTAATCTTTCTGTTCAAGCGCCATCTAC	1.5 RPM ratio (pull-down/input)
GATGATTGTTCTCCCAGCTGATGAATTTGTACTATCGAGTAAACAAATTTTCCTAATCTTTCTGTTCAAGCGCCATCTAC	1.22 RPM ratio (pull-down/input)
GATGATTGTTCTCCCAGCTGATGAATTGGTTTGGTCGAGTAAACAAATTTTCCTAATCTTTCTGTTCAAGCGCCATCTAC	0.947 RPM ratio (pull-down/input)
